Measured values reported in publication PMC4336329 (PLoS ONE, 2015).
The whole screen tested about 310,000 compounds, of which about 14,000 (4.5%) showed an effect of 50% or more. The effect is printed as a negative number. The full list was thinned out, with strong results kept by preference.

These compounds were tested against human ether-à-go-go-related gene (hERG) potassium channel (human, UniProt Q12809) (assay: primary screen, population patch clamp on CHO cells stably expressing hERG; higher = less effect of the substance).
Chain of human ether-à-go-go-related gene (hERG) potassium channel (Q12809 whole entry, looked up): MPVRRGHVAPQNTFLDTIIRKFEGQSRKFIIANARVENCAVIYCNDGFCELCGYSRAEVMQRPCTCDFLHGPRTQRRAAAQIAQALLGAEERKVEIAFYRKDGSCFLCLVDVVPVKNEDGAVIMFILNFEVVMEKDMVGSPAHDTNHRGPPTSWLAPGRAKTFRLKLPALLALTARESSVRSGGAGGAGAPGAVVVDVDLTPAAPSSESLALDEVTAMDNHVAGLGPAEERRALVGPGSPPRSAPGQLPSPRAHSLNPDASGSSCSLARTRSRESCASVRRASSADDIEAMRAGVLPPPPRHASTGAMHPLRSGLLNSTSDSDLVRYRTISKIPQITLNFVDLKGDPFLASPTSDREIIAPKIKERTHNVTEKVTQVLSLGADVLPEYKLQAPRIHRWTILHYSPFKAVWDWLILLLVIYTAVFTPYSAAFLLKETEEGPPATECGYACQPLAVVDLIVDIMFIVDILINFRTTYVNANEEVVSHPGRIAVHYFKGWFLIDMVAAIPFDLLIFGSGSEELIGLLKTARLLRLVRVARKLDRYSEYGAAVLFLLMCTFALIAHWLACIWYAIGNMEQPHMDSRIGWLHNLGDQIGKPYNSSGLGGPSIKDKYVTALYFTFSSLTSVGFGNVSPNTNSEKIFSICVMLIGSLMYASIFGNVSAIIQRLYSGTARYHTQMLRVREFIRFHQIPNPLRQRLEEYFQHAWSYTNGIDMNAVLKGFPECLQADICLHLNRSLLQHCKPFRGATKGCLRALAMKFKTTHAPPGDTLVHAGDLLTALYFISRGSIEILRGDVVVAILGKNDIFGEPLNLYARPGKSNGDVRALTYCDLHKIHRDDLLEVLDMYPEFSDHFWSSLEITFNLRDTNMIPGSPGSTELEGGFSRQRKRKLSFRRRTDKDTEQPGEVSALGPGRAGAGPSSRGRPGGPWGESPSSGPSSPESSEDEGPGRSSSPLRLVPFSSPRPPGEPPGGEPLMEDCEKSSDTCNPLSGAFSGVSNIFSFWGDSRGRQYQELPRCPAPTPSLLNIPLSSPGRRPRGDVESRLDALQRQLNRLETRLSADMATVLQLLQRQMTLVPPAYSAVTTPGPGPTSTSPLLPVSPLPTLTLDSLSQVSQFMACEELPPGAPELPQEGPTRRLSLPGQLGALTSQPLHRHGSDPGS
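Note: peak tail current of the secondary pulse compared with the same well before compound.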

| Compound | hERG current change (%, negative = inhibition) at 10uM |
| --- | --- |
| COCCn1c(SCC(=O)N2CCCCC2)nc2cccnc21 | -1.5% |
| CC1=C(C(=O)Nc2ccccc2C(=O)NCCCOC(C)C)SCCO1 | 14% |
| COc1ccc(CCNC(=O)COC(=O)c2cnc(C)cn2)cc1 | 11.3% |
| Cc1ccc(C)c(-c2ccc(=O)n(Cc3cccc(Br)c3)n2)c1 | 10.7% |
| O=C(NCCCN1CCOCC1)c1cc(-c2ccc(F)cc2)nc2ccccc12 | -27.5% |
| O=C1C=C(c2ccccc2)C(=O)N1Nc1ccccc1 | -77.2% |
| CCOc1ccc(OCC(=O)Nc2ccc(S(=O)(=O)Nc3cc(C)nc(C)n3)cc2)cc1 | 16.4% |
| CCOC(=O)C1=C(N)OC(CCl)=C(C#N)C1c1ccsc1 (stereo not drawn) | 8.35% |
| O=C(NCc1ccc2c(c1)OCO2)c1ccc2c(c1)C(=O)N(CC1CCCO1)C2=O (stereo not drawn) | 2.28% |
| Cc1ccc(S(=O)(=O)N(C)CC(=O)OCC(=O)NCCN2C(=O)CSC2=O)cc1 | -9.67% |
| COc1ccc(CCNC(=O)C23CN(Cc4ccccc4)CC2C(c2ccc([N+](=O)[O-])cc2)=NO3)cc1 (stereo not drawn) | -74.8% |
| CC1CCc2sc(C(=O)Nc3ccc(N4CCOCC4)cc3)cc2C1 (stereo not drawn) | 11.6% |
| CCOc1ccc(NC(c2ccccn2)c2oc(CO)cc(=O)c2O)cc1 (stereo not drawn) | 5.43% |
| Cc1ccc(S(=O)(=O)N(CC(=O)Nc2cccnc2)c2ccccc2C)cc1 | -16.4% |
| CC(=O)N1CCCC(N2CCN(c3cccc(C(F)(F)F)c3)CC2)C1 (stereo not drawn) | -3.73% |
| Cc1ccc(S(=O)(=O)Nc2cccc(C(=O)NC3CCN(Cc4ccccc4)CC3)c2)cc1F | -80.6% |
| Cc1csc(NC(=O)CSc2nnc(-c3ccoc3C)n2Cc2ccco2)n1 | -82% |
| COc1ccc(NC(=O)CN2CCN(CC(=O)Nc3ccc(OC)cc3)CC2)cc1 | -76.6% |
| CCC(=O)N1CCC2(CC1)Oc1ccc(Cl)cc1C(=O)C21CC(c2cccnc2)=NO1 (stereo not drawn) | -15.1% |
| CN(Cc1ccc(C(F)(F)F)cc1)C(=O)c1ccc(Oc2ccccc2)cc1 | 13.1% |
| C=CCSc1nc(N)c(C#N)c(-c2ccc(C)cc2)c1C#N | 4.13% |

| Compound | hERG current change (%, negative = inhibition) at 10uM |
| --- | --- |
| COc1ccccc1CNC(=O)Cn1nnc(-c2ccncc2)n1 | 1.05% |
| Cc1cccc(NC(=O)C2CCN(C(=O)c3ccccc3C)CC2)n1 | -17.6% |
| O=C1N(Cc2cccnc2)C[C@@H]2C[C@@H](c3ccc4nsnc4c3)N3CCC[C@@]123 | -11.3% |
| CN(C)CCCN(C(=O)COc1ccc(Cl)cc1)c1nc2cc3c(cc2s1)OCCO3.Cl | -55% |
| COc1cccc(NC(=O)C(c2ccccc2)N2CCNC(=O)C2)c1 (stereo not drawn) | -7.23% |
| Nc1cc(=O)[nH]c(SCc2ccccc2Cl)n1 | 3.76% |
| COc1ccc(Cl)cc1NC(=O)CSc1nc(C)cc(C)n1 | -32.6% |
| COc1ccccc1C1CC(c2ccc(NS(C)(=O)=O)cc2)=NN1S(=O)(=O)c1ccccc1 (stereo not drawn) | -69.6% |
| N#Cc1c(NC(=O)CCN2C(=O)c3ccccc3C2=O)oc(-c2ccccc2)c1-c1ccccc1 | -11.7% |
| O=C1CCC(C(=O)N2CCN(c3ccccc3)CC2)CN1CC1CCCCC1 (stereo not drawn) | -27.5% |
| O=C(NCCCNC(=O)c1cnccn1)c1ccc(Cl)c(Cl)c1 | -15.6% |
| O=C(Cc1ccc(S(=O)(=O)N2CCOCC2)s1)N1CCN(S(=O)(=O)c2cccc(Cl)c2)CC1 | -5.33% |
| CC(=O)/C=C(\C)N=Nc1c(O)[nH]c2ccccc12 | 5.48% |
| C=CCc1cc(Cl)ccc1OCCn1ccnc1.O=C(O)C(=O)O | -10.1% |
| O=C(CN1CCN(c2ccccc2O)CC1)Nc1ccc([N+](=O)[O-])cc1Br | -6.3% |
| O=C(CNC(=O)c1ccccc1Cl)OCC(=O)N1CCc2ccccc21 | -10.5% |
| COc1ccc(C[C@H]2CN3C(=NC[C@@H]3Cc3ccccc3)N2CCNC(=O)c2ccc(C)c(Br)c2)cc1 | -74% |
| Cc1ccccc1OCC(=O)OCC(=O)Nc1ccc(N2CCOCC2)cc1 | 9.51% |
| CCOc1cc(CNC(C)(C)C)ccc1OCC(=O)Nc1cccc(C(F)(F)F)c1.Cl | -13.7% |
| OCCC1CN(Cc2ccc(-c3ccco3)cc2)CCN1Cc1ccsc1 (stereo not drawn) | -53.8% |
| O=C(OCC1OC(n2ccc(=O)[nH]c2=O)C(O)C1OC(=O)c1ccccc1)c1ccccc1 (stereo not drawn) | -67.9% |

| Compound | hERG current change (%, negative = inhibition) at 10uM |
| --- | --- |
| CCN(CC)CCCNC(=O)c1cc(-c2cccc(Cl)c2)on1 | -60.7% |
| C=Cn1ccnc1P(=S)(c1ccc(N(C)C)cc1)c1nccn1C=C | 3.93% |
| CC(C)n1c(=NC(=O)c2ccco2)c(C#N)cc2c(=O)n3ccccc3cc21 | -52.2% |
| O=C(O)c1ccc(N2C(=O)CC(N3CCN(c4ccc(Cl)cc4)CC3)C2=O)cc1 (stereo not drawn) | 6.79% |
| O=C(NCc1ccc2c(c1)OCO2)C(=O)NCC(c1ccco1)N1CCN(c2ccccc2)CC1 (stereo not drawn) | 16% |
| O=C(C(c1ccccc1)c1ccccc1)N1CCN(CCN2C(=O)c3cccc4cccc(c34)C2=O)CC1 | -4.74% |
| CCOC(=O)N1CCN(c2ccc(C(C)=O)cc2F)CC1 | 5.68% |
| O=C(NCC1CCCO1)c1cc(-c2ccc(Cl)cc2Cl)on1 (stereo not drawn) | -9.68% |
| CSc1nc(NCCCO)c2c3c(sc2n1)CN(C)CC3 | -47.4% |
| Cc1cc(C(=O)NC2CCCN(Cc3ccc(Cl)cc3)C2)no1 (stereo not drawn) | -34.6% |
| O=C(NCCCN1CCCC1)c1cc(Sc2ccc(F)cc2)nc2ccccc12 | -74.1% |
| CCOC(=O)C1(Cc2cccc(F)c2)CCN(CC(O)CO)CC1 (stereo not drawn) | 14.5% |
| O=C1CCC(=O)N1c1ccc(-c2nc3ccccc3s2)cc1 | 16% |
| C=CCn1c(C)nnc1SCC(=O)Nc1nccs1 | 16.6% |
| COc1ccc(-c2cc(=[NH+]c3cccc(C(=O)O)c3)c3cc(C)ccc3o2)cc1.[O-][Cl+3]([O-])([O-])[O-] | -0.536% |
| CC(C)(C)c1ccc(C(=O)NCc2ccc(Cl)cc2)cc1 | 12.6% |
| CN1CCN(S(=O)(=O)c2ccc(N(C)CC(=O)Nc3ccc(F)cc3)nc2)CC1 | -4.31% |
| O=C(CSc1nnc(-c2ccco2)n1Cc1ccco1)NCc1cccs1 | -33.1% |
| CCOC(=O)c1cc2c(=O)n3ccccc3nc2n(C(C)C)c1=NC(=O)c1ccco1 | -56.8% |
| N#Cc1ccc(OCC(=O)N2CCN(S(=O)(=O)c3cccs3)CC2)cc1 | -72.1% |
| C=CCNC(=O)CSc1nc2ccccc2c(=O)n1CCc1ccc(OC)c(OC)c1 | -15.4% |

| Compound | hERG current change (%, negative = inhibition) at 10uM |
| --- | --- |
| CCOc1ccc(S(=O)(=O)NC(C)C(=O)NCc2ccc3c(c2)OCO3)cc1 (stereo not drawn) | 2.83% |
| Cc1cc(C)cc(C(=O)NC(CC(N)=O)c2ccc(NCCN3CCCC3)c([N+](=O)[O-])c2)c1 (stereo not drawn) | 10.5% |
| CS(=O)(=O)c1ccc(-n2c(=O)n(Cc3ccccc3)c(=O)c3[nH]cnc32)cc1 | -45.7% |
| COc1ccc(Cl)cc1NC(=O)CSc1nnc(Cc2cccn2C)n1-c1ccc(F)cc1 | -34.6% |
| CC(=O)NC(Cc1ccc(F)c(F)c1)C(=O)NC1CCN(C(=O)c2ccc(Cl)cc2)CC1 (stereo not drawn) | -56.9% |
| CN(C(=O)CC1C(=O)NCCN1Cc1c(F)cccc1Cl)C1CCOCC1 (stereo not drawn) | 17.9% |
| COc1ccc(CCNC(=O)c2c(C)nc3ccccn23)cc1 | -4.75% |
| Cc1ccccc1OCC(O)CN1C(=O)c2ccccc2C1=O (stereo not drawn) | 4.28% |
| CC(C)C(NC(=O)c1ccccc1)C(=O)NC1CCCc2ccccc21 (stereo not drawn) | 15% |
| COc1ccc(F)c(CN2CCC(CO)(Cc3cccc(C(F)(F)F)c3)CC2)c1 | -58.4% |
| Clc1ccc(OCc2nc(-c3ccccn3)n[nH]2)cc1 | -55.6% |
| COc1cccc(/C=N/NC(=O)c2cccc([N+](=O)[O-])c2)c1OS(=O)(=O)c1ccccc1 | -16.2% |
| Cc1cccc(N=c2oc3cc(O)ccc3cc2C(N)=O)c1 | -17.3% |
| CCSc1nnc(SCC(=O)N2CCN(C(=O)c3ccco3)CC2)s1 | -33.4% |
| Cc1nc2cc(F)ccc2n1C1CCN(Cc2nnnn2CCc2ccccc2)CC1.Cl | -65.7% |
| CCOc1ccccc1NC(=O)C1CCN(c2ccc(S(=O)(=O)N3CCCC3)cc2)CC1 | -6.65% |
| COc1cc2c(cc1OC)CN(S(=O)(=O)c1cccc(F)c1)CC2 | 18.6% |
| COc1cc(C(=O)N2CCN(c3ccccc3O)CC2)ccc1OCC(=O)N1CCOCC1 | 3.06% |
